High-throughput results deposited in PubChem by National Center for Advancing Translational Sciences (NCATS).
FBPA Giardia inh = Giardia lamblia aldolase inhibition. A8B2U2. purified Giardia FBPA. Potency, µM (titrated, usually from 59.6 µM), for the others: at the top dose activity, negative = inhibition, hits mostly inhibitors. 290,000 compounds, 0.71% hits; note: potency is the fitted concentration of half-maximal effect; nearly all actives have a fitted effect of over 55% in size
Target sequence (A8B2U2 whole entry, looked up): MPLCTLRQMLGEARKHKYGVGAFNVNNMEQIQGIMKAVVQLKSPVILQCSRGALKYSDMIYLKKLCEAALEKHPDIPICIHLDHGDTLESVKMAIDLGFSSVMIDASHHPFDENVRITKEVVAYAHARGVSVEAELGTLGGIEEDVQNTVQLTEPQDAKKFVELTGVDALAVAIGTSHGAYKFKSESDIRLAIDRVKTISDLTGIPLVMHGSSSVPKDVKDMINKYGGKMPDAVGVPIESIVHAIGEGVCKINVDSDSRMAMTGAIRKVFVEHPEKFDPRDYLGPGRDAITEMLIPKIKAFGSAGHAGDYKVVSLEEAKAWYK
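Giardia FBPA (40 nM reagent) was preincubated 10 min at RT with compound (up to 57.5 uM final), then substrate plus GAPDH/TPI/NAD/arsenate coupling system with diaphorase/resazurin was added; resorufin fluorescence (525/598 nm) was read after 20 min.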
LASV entry inh = Lassa virus entry inhibition; Potency, µM (titrated, usually from 37.9 µM), inactives show at the top dose activity change, negative = inhibition, hits mostly inhibitors; 300,000 compounds, 1.2% hits; Lassa virus pseudotype entry inhibition, cell reporter; calls by dose curve; tested in HEK293 cells; note: potency is the fitted concentration of half-maximal effect; nearly all actives have a fitted effect of over 50% in size
MARV entry inh = blocks Marburg virus binding to or entry into cells; Marburg virus pseudotyped entry inhibition, cell reporter; Potency, µM (highest dose often 37.8 µM), without a hit: at the highest dose activity change, negative = inhibition, usual class: inhibitors; 300,000 compounds, 1.8% hits; AID 540276; calls by dose curve; tested in HEK293 cells; note: potency is the fitted concentration of half-maximal effect
HCV inh = HCV inhibition; Potency, µM (doses to about 41.8 µM), for inactives: at the highest dose activity change, negative = inhibition, most hits filed as inhibitors; Huh7.5.1 HCVcc-Cre infection, luciferase reporter, 44 h; AID 651820; 340,000 compounds, 3.4% hits; note: potency is the fitted concentration of half-maximal effect
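After 44 h co-culture of compound, cells and HCVcc-Cre (~0.5 moi), substrate is added for 15 min at room temperature and luciferase measured over 15 sec. Cells were seeded at 1,000/well and pre-cultured 4 h.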
HCMV inh = blocks human cytomegalovirus replication; HFF cells, HCMV-luciferase reporter, 72 h; stronger effect = lower value; activity change, negative = inhibition, % at 57.5 µM; 410,000 compounds, 4.5% hits; in the data active = activity change below about -60%; inconclusive = no clear call, values can overlap the other calls; inactive = above about -39%
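After 16 h attachment at 37C, HFF cells received test compound and HCMV-luciferase (1 PFU/cell); reporter luminescence read 72 h later, data normalized against buffer-only and known inhibitor Salinomycin.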
FMDV antiviral = blocks foot and mouth disease virus | FMDV antiviral cell-based qHTS | 410,000 compounds, 1.2% hits | Potency, µM (doses to about 57.9 µM), for the others: top-dose activity change, negative = inhibition, hits mostly inhibitors; calls by dose curve; tested in HEK293T cells; note: read-out not given here; potency is the fitted concentration of half-maximal effect; nearly all actives have a fitted effect of over 45% in size
* hit, by the source's call; ? = inconclusive; nt = no result given; ! = a repeat was not active; [ ] = remark or other dose. In the library only some 8.3% were active in any assay of this set; here they are far more common. Unless noted, calls come from the whole dose curve; as a rule, active = well fitted curve in the direction sought with a large enough effect; inconclusive = small, poorly fitted or top-dose-only effect, or another doubt; inactive = no such curve, though single readings can be large; an effect the other way counts as inactive or inconclusive. % is set by controls: 0 for no effect and ±100 for the full control effect.

SMILES	FBPA Giardia inh	LASV entry inh	MARV entry inh	HCV inh	HCMV inh	FMDV antiviral
Cc1nc(SC(C)C(=O)NCC2CCCO2)c2cc(-c3ccccc3)sc2n1 (stereo unspecified)	nt	0.501µM*	0.631µM*	3.8%	-88.6*	16.2%
O=[N+]([O-])c1cc(C(F)(F)F)ccc1N1CCCC(O)C1 (stereo unspecified)	-0.3%	2.2%	?	-10.4%	1.9	-5.2%
c1ccc(OCCN2CCN(C(c3ccccc3)c3ccccc3)CC2)cc1	-4.4%	nt	nt	11.2µM*	9.4	?
Fc1ccc(Nc2nc3ccccc3n3cnnc23)c(F)c1	nt	nt	-2.3%[46.1 µM]	nt	-7.5	-4.1%
N=C(N)c1ccc(OCCCCCOc2ccc(C(=N)N)cc2)cc1	5.5%	?	?	2.24µM*!	-88.6*	?
COc1ccccc1CNS(=O)(=O)c1ccc(N2CCCC2)cc1Br	nt	nt	nt	11.2µM*	-37.9	5.5%
CC(Cc1cccc(C(F)(F)F)c1)NCCCc1ccccc1 (stereo unspecified)	nt	nt	nt	nt	nt	20µM*
COc1ccc2[nH]cc(CCO)c2c1	nt	nt	nt	nt	nt	-3.7%
CCn1c(/C=C\c2ccccc2C)nc2ccccc2c1=O	-3.0%	nt	nt	?	-9.2	2.2%
CCOC(=O)C1Oc2ccccc2C(c2ccccc2)=C1C(C)=O (stereo unspecified)	10.0%[89.2 µM]	nt	nt	nt	nt	nt
CCCCCN1C(=O)c2cc(OC)ccc2[C@@]2(C(=O)OCC)Cc3cc(Cl)ccc3[C@@H]12	nt	nt	nt	nt	-103.4*	7.94µM*
COCc1c(C(=O)NC2CCCC2)cnn1-c1nccc(-c2cc(C)sc2C)n1	nt	nt	nt	nt	nt	34.9%
O=C1C(=O)c2ccccc2C(O)=C1CCCCl	3.54µM*	nt	nt	?	nt	28.2µM*
Brc1cc(Br)c2nc3c(cc2c1)CCC3	7.9%	nt	nt	10µM*	-26.6	4.1%
COC(=O)NC(c1ccccc1)c1c[nH]c2ccccc12 (stereo unspecified)	0.4%	nt	-7.2%[14.2 µM]	nt	nt	nt
CCOc1ccc(-c2nonc2NC(=O)c2oc3ccc(Cl)cc3c2C)cc1	nt	3.4%[46.1 µM]	-14.2%[46.1 µM]	nt	-38.1	-6.3%
CCN1C(=O)C(Cc2nc3ccccc3c(=O)n2-c2ccccc2)c2cc(Br)ccc21 (stereo unspecified)	nt	-13.6%[46.1 µM]	?	nt	-70.2*	?
c1ccc(-c2nc(-c3cccs3)[nH]c2-c2ccccc2)cc1	0.6%	4.2%	?	?	30.0	0.0%
N=c1n(CCN2CCCCC2)c2ccccc2n1CC(O)COc1ccc(Cl)cc1Cl (stereo unspecified)	nt	?	5.62µM*	nt	-99.0*	-15.9%
Nc1ccc(Nc2nc(-c3ccncc3)cs2)cc1	1.4%	?	?	7.94µM*	-98.6*	15.5%
COc1ccc(OCC(O)Cn2c(=N)n(CCN3CCCCC3)c3ccccc32)cc1 (stereo unspecified)	1.0%	?	?	?	-7.5	-27.1%
CCOC(=O)[C@]12Cc3cc4ccccc4cc3[C@H]1N(Cc1ccccc1)C(=O)c1cc(OC)ccc12	nt	nt	nt	nt	-90.6*	7.94µM*
COc1ccc(-c2noc(-c3ccco3)n2)cc1OC	-0.3%	?	-19.8%	11.2µM*	130.1	28.6%
CCn1ccnc1CN1CCCC(C(=O)c2ccc3cc(OC)ccc3c2)C1 (stereo unspecified)	-2.3%	?	?	10µM*	-9.1	?
O=[N+]([O-])c1ccccc1COc1ccc(Cl)c2cccnc12	6.8%	nt	nt	-14.7%	7.8	-27.5%
O=C(N/N=C(\Cc1ncc[nH]1)c1ccccc1)c1ccccc1	-3.6%	nt	nt	nt	-77.6*	nt
Cc1cccc(NC(=S)N/N=C2\CC(C)(C)Oc3ccc(O)cc32)c1	2.2%	-9.1%[46.1 µM]	4.47µM*	?	-16.2	?
COc1cc(=O)n2c(c1C(=O)N(C)Cc1nonc1C)CCN(C(=O)c1ccc(C)c(C)c1)CC2	nt	nt	nt	nt	nt	21.6%
Cc1ccc(CN2C3CCCC2CC(NC(=S)NCc2ccccc2)C3)cc1 (stereo unspecified)	-15.0%	?	?	?	-66.6*	-6.9%
COc1ccc(CCC(C)NCCc2ccccc2)cc1 (stereo unspecified)	0.3%	-28.8%	?	4.8%	?	nt
